Most compounds without a hit are left out; they make up all but 3.2% or so of the library.
FMDV antiviral: blocks foot and mouth disease virus | FMDV antiviral cell-based qHTS | Potency, µM (top dose mostly 57.9 µM), most hits filed as inhibitors | actives 1.2% (n = 410,000); calls by dose curve; tested in HEK293T cells; also: read-out not given here; nearly all actives have a fitted effect of over 45% in size
MARV entry inh: inhibitors of Marburg virus binding or cell entry; Marburg virus pseudotyped entry inhibition, cell reporter; Potency, µM (highest dose often 37.8 µM), most hits filed as inhibitors; actives 1.8% (n = 300,000); AID 540276; calls by dose curve; tested in HEK293 cells
Vaccinia mCherry: inhibitors of vaccinia virus infection (mCherry reporter signal); Vaccinia virus mCherry reporter infection, fluorescence; Potency, µM (top dose mostly 36.5 µM), usual class: inhibitors; actives 0.63% (n = 310,000); calls by dose curve; tested in A549 cells; also: nearly all actives have a fitted effect of over 35% in size
LASV entry inh: blocks Lassa virus binding to or entry into cells; Lassa virus pseudotype entry inhibition, cell reporter; Potency, µM (titrated, usually from 37.9 µM), most hits filed as inhibitors; actives 1.2% (n = 300,000); AID 540256; calls by dose curve; tested in HEK293 cells; also: nearly all actives have a fitted effect of over 50% in size
Vaccinia Venus: vaccinia inhibition (Venus reporter); Vaccinia virus Venus reporter expression, fluorescence; Potency, µM (highest dose often 36.5 µM), actives largely listed as inhibitors; actives 0.46% (n = 330,000); calls by dose curve; tested in A549 cells; also: nearly all actives have a fitted effect of over 30% in size
A number is an active result; – = inactive; ? = inconclusive; · = no result shown; [ ] = dose if it differs, or a comment.

SMILES | FMDV antiviral | MARV entry inh | Vaccinia mCherry | LASV entry inh | Vaccinia Venus
N#C/C(=C\C=C\c1ccccc1[N+](=O)[O-])C(=O)NC1CCCCC1 | 25µM | ? | ? | ? | ?
Cc1ccc(N=Nc2ccc3ccccc3c2O)cc1 | 7.94µM | ? | – | 4.47µM | –
Nc1c(C(O)(C(F)(F)F)C(F)(F)F)cc(C(O)(C(F)(F)F)C(F)(F)F)c2ccccc12 | ? | 11.2µM | 11.2µM | 22.4µM | ?
Cc1ccc(-n2nc3c(=O)n(C(C)C(=O)NCCC4=CCCCC4)nc(C)c3c2C)cc1 (stereo not given) | 14µM | · | · | · | ·
O=C(Nc1ccc2c(c1)OCO2)c1ccc(Cl)cc1Cl | – | 6.3µM | – | ? | –
C=CCn1c(Oc2ccc(C=O)cc2OCC)nc2c1c(=O)n(C)c(=O)n2C | – | · | · | · | ·
CCN1C=C(Cc2cccs2)C2=C(C1)C(c1cccs1)C(C#N)=C(N)O2 (stereo not given) | 20µM | ? | – | – | –
C/C(=C/CCC(C)(O)C1CC[C@@]2(C)[C@@H]3CC=C4[C@@H](CC[C@H](O[C@H]5O[C@@H](CO)[C@H](O)[C@@H](O)[C@@H]5O)C4(C)C)[C@]3(C)C(=O)C[C@]12C)CO[C@@H]1O[C@H](CO)[C@@H](O)[C@H](O)[C@H]1O (stereo not given in full) | – | · | – | · | –
COc1ccc2nc(NC(=O)c3cccc(-c4cc5ccccc5oc4=O)c3)sc2c1 | – | ? | ? | ? | 12.6µM
O=S(=O)(Nc1c(S(=O)(=O)c2ccccc2)c2nc3ccccc3nc2n1C1CCCCC1)c1ccccc1 | ? | – | 12.6µM | – | 10µM
COc1ccc(-c2nc(-c3ccccn3)no2)cc1 | 7.9µM | 0.29µM | · | ? | ·
O=C1[C@H]2[C@H]3[C@H](O)[C@H](O)C/C(=N\OC[C@@H](O)COCc4ccco4)[C@H]3CC[C@H]2C(=O)N1Cc1ccccc1 | · | – | · | · | ·
O=C(c1cc(-c2ccc(Cl)cc2)on1)N1CCOCC1 | – | ? | · | 9.2µM | ·
CCN1CCCC1CNC(=O)c1cnn(-c2nccc(-c3ccccc3F)n2)c1C (stereo not given) | – | · | – | · | –
O=C1NC(=O)C(=Cc2ccc(Sc3ccccc3)o2)C(=O)N1 | 22µM | – | –[7.34 µM] | – | –[7.34 µM]
Cc1cc(C)cc(NC(=O)CN(C)CC(=O)N(CC(C)C)c2c(N)n(CC(C)C)c(=O)[nH]c2=O)c1 | – | · | · | · | ·
CCc1nc(C)cn1S(=O)(=O)c1ccc([N+](=O)[O-])cc1 | – | – | – | – | –
Brc1ccc(N=Nc2ccc3ccccc3n2)cc1 | 10µM | ? | – | 1.1µM | –
CCc1nc(SCc2ccc(OCC(C)C)cc2)n[nH]1 | – | 7.94µM | – | ? | –
O=C(CSc1ncnc2[nH]ncc12)Nc1nc(-c2ccc(F)c(F)c2)cs1 | 14µM | ? | · | ? | ·
CCCCCn1c(=O)[nH]c2cc(C(=O)NC3CCN(Cc4ccccc4)CC3)ccc2c1=O | ? | – | – | – | –
CCCOC(=O)c1ccc(-[n+]2c(-c3ccccc3)cc(-c3ccccc3)cc2-c2ccccc2)cc1 | 14.1µM | · | – | · | ?
C=CCN1c2ccccc2[C@]23CCC(=O)N(CC4CC4)C2=NC(C(=O)OC)=C(C(=O)OC)[C@H]13 | · | – | · | · | ·
CCCCCCC[C@@H](C/C=C/CCC(=O)N(C)C/C(=C/Cl)C/C(=C\C(=O)N1C[C@H](O)CC1=O)OC)OC | 32µM | · | – | · | ?
CCN1CCN(Cc2ccc(NC(=O)c3cc(NC(=O)C(=O)c4c[nH]c5ccccc45)cc(OC)c3)cc2C(F)(F)F)CC1 | ? | · | ? | · | 10µM
SMILES | FMDV antiviral | MARV entry inh | Vaccinia mCherry | LASV entry inh | Vaccinia Venus
COC(=O)C1C=CC(OC2OC(COC(C)=O)C(OC(C)=O)C(OC(C)=O)C2OC(C)=O)n2c(=O)n(-c3ccccc3)c(=O)n21 (stereo not given) | 25µM | ? | 10µM | ? | ?
O=C(c1ccco1)N1CCCC(c2nc3c(nnn3Cc3ccccc3)c(=O)[nH]2)C1 (stereo not given) | – | – | – | – | –
CCCCCCCn1c2c(c(=N)c3ccccc31)CCC2 | 5µM | · | ? | · | ?
CCN(CC)c1ccc(-c2sc(Nc3ccccc3)n[n+]2-c2ccc(F)cc2)cc1 | ? | · | – | · | ?
CC(=O)Nc1ccc(S(=O)(=O)N(C2=NCC(C)S2)c2ccccc2)cc1 (stereo not given) | – | 15.8µM | · | ? | –
COc1ccccc1NC(=S)N(Cc1ccco1)Cc1cc2cc(C)ccc2[nH]c1=O | – | 4µM | ? | – | ?
O=C(c1cnc(N2CCCCC2)c2ccccc12)N1CCN(c2ccc(F)cc2)CC1 | – | · | – | – | –
CC1CCc2nc(NC(=O)Cc3cccs3)sc2C1 (stereo not given) | – | – | · | – | –
CCOC(=O)c1c(NC(=O)c2ccc(Br)cc2)sc2c1CCCC2 | – | · | – | – | –
COC(=O)CC=C[C@@H](C)[C@@H](C=NO[C@H](C)c1cn([C@@H]2COC[C@@H]2O)nn1)N[S+](=O)([O-])c1ccc(C)cc1 | · | – | · | · | ·
CS/C(Nc1cc(Cl)ccc1Cl)=C(/C#N)C(=O)c1ccco1 | ? | ? | – | 5.01µM | –
CC1CCCN(CCOCCOc2ccc(Cl)cc2Br)C1 (stereo not given) | – | 4.61µM | · | ? | ·
Cn1c(=O)c2ncn(CC(=O)N/N=C/c3ccco3)c2n(C)c1=O | – | – | – | – | –
Cc1ccc(C)c(S(=O)(=O)NCc2nc(N3CCCC3)c3cc(Cl)ccc3n2)c1 | – | · | – | · | –
C=CC1=C(C)C2=NC1=CC1=NC(=CC3=NC(=CC4=NC(=C2)C(C)=C4CCC(=O)O)C(CCC(=O)O)=C3C)C(C=C)=C1C.[Zn] | – | · | · | · | ·
Cc1cc(-c2ccc(N=Nc3c(S(=O)(=O)O)cc4cc(S(=O)(=O)O)cc(N)c4c3O)c(C)c2)ccc1N=Nc1c(S(=O)(=O)O)cc2cc(S(=O)(=O)O)cc(N)c2c1O | · | 15.8µM | · | ? | ·
CN(CC(=O)Nc1cc(Cl)ccc1-n1cncn1)Cc1ccccc1N1CCOCC1 | – | · | – | · | –
CC1CCc2cc(F)ccc2N1C(=O)CCl (stereo not given) | 14.1µM | ? | – | – | –
O=C(Cc1n[nH]c(=O)c2ccccc12)OCc1c(Cl)cccc1Cl | – | 0.52µM | ? | 0.63µM | –
O=C(COc1ccc(S(=O)(=O)Nc2ccccc2)cc1)NCc1ccncc1 | – | ? | – | 2.59µM | –
COC(=O)C[N+](C)(C)CC#Cc1ccccc1 | – | – | – | 5.2µM | –
COC(=O)C1=CN(C(C)C)C=C(C(=O)OC)C1c1cc(Br)c(OC)c(OC)c1 | ? | ? | · | 4.11µM | ·
OC(c1ccc(F)c(F)c1)c1nc(-c2ccc3ccccc3c2)cs1 (stereo not given) | – | · | – | · | –
CC(C)=CCC1=C(O)c2ccccc2C(=O)C1=O | – | · | – | · | –
Cc1cccc2cc(CN(C(=O)c3ccc(-c4ccc(F)cc4)cc3)C3CC3)c(N3CCC(O)CC3)nc12 | – | · | ? | · | –
SMILES | FMDV antiviral | MARV entry inh | Vaccinia mCherry | LASV entry inh | Vaccinia Venus
COc1ccccc1CNC(=O)C(=O)NCC(c1cccs1)S(=O)(=O)c1ccc(F)cc1 (stereo not given) | ? | · | – | ? | –
c1ccc(C[n+]2cccc3c4ccccc4ccc32)cc1 | ? | ? | ? | 7.08µM | ?
NC(=O)N/N=C/c1ccc(OCc2cccc(Cl)c2)cc1 | – | – | – | – | –
COc1ccc(NS(=O)(=O)c2cccc(NC(=O)C34CCC(CC3)C4)c2)cc1 | – | ? | – | 12µM | –
CCN(c1ccccc1)S(=O)(=O)c1ccc(NC(=O)c2nc(S(C)(=O)=O)ncc2Cl)cc1 | 28µM | – | ? | ? | ?
C/C(=C\c1ccccc1F)C(=O)c1c(C)cc(C)[nH]c1=O | – | – | – | – | –
NS(=O)(=O)c1ccc(NC(=S)NC(=O)c2ccc(Br)o2)cc1 | – | – | – | ? | –
COc1cc(NC(=S)N2CCC(C(N)=O)CC2)c(OC)cc1Cl | – | · | · | · | ·
CCN(CC(=O)Nc1c(C(=O)OC)[nH]c2ccc(Cl)cc12)c1ccc2c(c1)OCO2 | – | ? | · | 13µM | ?
CC(C)CCn1c(SCC(=O)c2ccccc2)nc2c1c(=O)[nH]c(=O)n2C | – | – | – | – | –
O=C(NNS(=O)(=O)c1ccc(Br)cc1)c1ccccc1-n1cccc1 | – | · | · | · | ·

Screening data deposited in PubChem BioAssay by National Center for Advancing Translational Sciences (NCATS).
